We go through six compounds from PubChem BioAssay (EPA / NIEHS).

Broadly, the AC50 is the midpoint of the concentration-response curve, whichever way the signal moves.

Several values for one entry are separate records, joined by “and”; a condition that tells them apart may be missing. Equal values may be shown once. Records with an inconclusive call do not appear. Activity calls are given as the source filed them. The calls were made as follows: active = hit-call score of the fitted dose curve at least 0.9, where 1 is the maximum; inconclusive = response in the unintended direction; inactive = score below 0.9.

Sequence of Estrogen receptor beta (Homo sapiens) (Q92731 whole entry, looked up, the tested form may be a part): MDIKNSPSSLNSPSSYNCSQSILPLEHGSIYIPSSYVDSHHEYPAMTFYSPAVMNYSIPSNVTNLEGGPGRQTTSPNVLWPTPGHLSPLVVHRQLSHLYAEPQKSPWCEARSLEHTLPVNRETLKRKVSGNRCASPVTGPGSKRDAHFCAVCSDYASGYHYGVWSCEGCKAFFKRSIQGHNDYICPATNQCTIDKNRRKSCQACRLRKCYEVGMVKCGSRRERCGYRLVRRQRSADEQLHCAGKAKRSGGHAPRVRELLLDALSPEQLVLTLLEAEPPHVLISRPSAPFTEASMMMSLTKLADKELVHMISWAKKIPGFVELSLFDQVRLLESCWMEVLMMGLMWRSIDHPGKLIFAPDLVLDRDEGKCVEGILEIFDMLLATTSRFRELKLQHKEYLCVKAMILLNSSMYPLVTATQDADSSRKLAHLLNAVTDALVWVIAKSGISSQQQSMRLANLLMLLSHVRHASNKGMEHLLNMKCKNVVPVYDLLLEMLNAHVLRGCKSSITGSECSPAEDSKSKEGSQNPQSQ

The target of one test is Estrogen receptor beta (Homo sapiens) (UniProt Q92731). Kind of test: ATG_hERb_XSP2: Attagene TRANS-FACTORIAL Multi-Species (XSP2) HepG2 Assay for human Estrogen Receptor (ERb) (AID 2283813).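 Also: actives raise reporter mRNA above DMSO so AC50 reflects agonist induction.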 A digest of the protocol:
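HepG2 cells transiently transfected with GAL4-UAS reporter units and chimeric human ERb-Gal4, 24 h exposure. Reporter mRNA quantified by RT-PCR with FAM labelling, HpaI digestion and capillary electrophoresis; gain of signal versus DMSO.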
For the compound `c1ccc2c(c1)Nc1ccccc1S2`, the AC50 was 27.2 µM (active) and 5.66 µM (active).

In the case of `O=S(=O)(c1ccc(O)cc1)c1ccc(O)cc1`, the AC50 is 1.66 µM (active) and 1.76 µM (active).

In the case of `CCC(C)(C)c1ccc(O)cc1`, the half-maximal activity concentration (AC50) is 44.4 µM (active) and 3.05 µM (active).

Consider `CCCCc1ccc(O)cc1`, for which the AC50 was 2.45 µM (active) and 2.3 µM (active).

The target of the next test is GAL4 Transcription Factor (Internal Marker), GAL4 (gene 855828) (UniProt P04386). Description: ATG_GAL4_XSP2: Attagene TRANS-FACTORIAL Multi-Species (XSP2) HepG2 Assay for GAL4 Transcription Factor (Internal Marker) (AID 2283814).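 Also: GAL4 reporter mRNA background control in MRTU transfected cells not a receptor target.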 The method, boiled down: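 HepG2 cells transiently transfected with GAL4-UAS reporter units, stimulated with 3 nM 6-alpha-fluorotestosterone plus 1.5 nM norgestrel, dosed 24 h. Reporter mRNA by RT-PCR/capillary electrophoresis; gain-of-signal fit versus DMSO, background control.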
Sequence of GAL4 Transcription Factor (Internal Marker), GAL4 (gene 855828) (P04386 whole entry, looked up, the tested form may be a part): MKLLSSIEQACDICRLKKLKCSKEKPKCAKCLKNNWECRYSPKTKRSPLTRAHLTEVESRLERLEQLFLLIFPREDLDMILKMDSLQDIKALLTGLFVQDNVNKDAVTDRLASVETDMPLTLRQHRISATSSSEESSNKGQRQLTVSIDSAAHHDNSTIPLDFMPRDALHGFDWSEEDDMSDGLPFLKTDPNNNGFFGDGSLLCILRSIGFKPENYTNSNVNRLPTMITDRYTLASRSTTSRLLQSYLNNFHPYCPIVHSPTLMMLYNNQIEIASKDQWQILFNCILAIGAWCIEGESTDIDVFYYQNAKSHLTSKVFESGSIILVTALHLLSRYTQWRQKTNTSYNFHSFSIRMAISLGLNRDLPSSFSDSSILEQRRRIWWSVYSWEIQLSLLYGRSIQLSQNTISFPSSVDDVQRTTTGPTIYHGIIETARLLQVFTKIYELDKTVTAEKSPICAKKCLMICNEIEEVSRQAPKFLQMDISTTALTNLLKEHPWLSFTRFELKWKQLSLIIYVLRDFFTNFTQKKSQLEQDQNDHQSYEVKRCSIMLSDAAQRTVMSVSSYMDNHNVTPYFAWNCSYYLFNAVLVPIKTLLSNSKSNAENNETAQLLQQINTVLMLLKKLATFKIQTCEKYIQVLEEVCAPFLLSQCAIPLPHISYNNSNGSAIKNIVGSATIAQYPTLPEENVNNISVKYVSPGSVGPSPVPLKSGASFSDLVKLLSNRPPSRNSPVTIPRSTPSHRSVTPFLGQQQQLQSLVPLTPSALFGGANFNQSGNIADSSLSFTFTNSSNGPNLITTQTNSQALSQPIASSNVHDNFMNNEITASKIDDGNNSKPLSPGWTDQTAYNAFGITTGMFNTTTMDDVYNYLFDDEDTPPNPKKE
As to `c1ccc2c(c1)Nc1ccccc1S2`, the compound was called inactive.

For `CCC(C)(C)c1ccc(O)cc1`, the compound was classed as inactive.

In the case of `O=P(Oc1ccccc1)(Oc1ccccc1)Oc1ccccc1`, the compound was called inactive.

The target in the next test is zebrafish Estrogen Receptor (ER1), esr1 (gene 259252) (UniProt P57717). Kind of test: ATG_zfER1_XSP2: Attagene TRANS-FACTORIAL Multi-Species (XSP2) HepG2 Assay for zebrafish Estrogen Receptor (ER1) (AID 2283816). As for the experimental part: ATG_XSP2_multi-species_TRANS is a cell-based, multiplexed assay created by modifying the existing Attagene TRANS-FACTORIAL system to include a panel of nuclear receptors from some or all the following species: human (Homo sapiens), mouse (Mus musculus), frog (Xenopus laevis), zebrafish (Danio rerio), chicken (Gallus gallus), and turtle (Chrysemys picta). The ECOTOX-FACTORIAL format uses HepG2, a human liver cell line, with measurements taken at 24 hours after chemical dosing in a 24-well plate. Xsp2 included 3 nM 6-alpha-fluorotestosterone and 1.5 nM norgestrel to stimulate the androgen receptor.ATG_zfER1_XSP2 is one of 29 assay components measured or calculated from the ATG_XSP2_multi-species_TRANS assay. It is designed to make measurements of mRNA induction, a form of inducible reporter, as detected with fluorescence intensity signals by Reverse transcription polymerase chain reaction (RT-PCR) and Capillary electrophoresis technology.The assay endpoint ATG_zfER1_XSP2 was analyzed in the positive analysis fitting direction relative to DMSO as the negative control and baseline of activity. Using a type of inducible reporter, measures of mRNA for gain-of-signal activity can be used to understand the reporter gene at the transcription factor-level as they relate to the gene ER. Furthermore, this assay endpoint can be referred to as a primary readout, because this assay has produced multiple assay endpoints where this one serves a reporter gene function. To generalize the intended target to other relatable targets, this assay endpoint is annotated to the nuclear receptor intended target family, where the subfamily is steroidal.
Sequence of zebrafish Estrogen Receptor (ER1), esr1 (gene 259252) (P57717 whole entry, looked up): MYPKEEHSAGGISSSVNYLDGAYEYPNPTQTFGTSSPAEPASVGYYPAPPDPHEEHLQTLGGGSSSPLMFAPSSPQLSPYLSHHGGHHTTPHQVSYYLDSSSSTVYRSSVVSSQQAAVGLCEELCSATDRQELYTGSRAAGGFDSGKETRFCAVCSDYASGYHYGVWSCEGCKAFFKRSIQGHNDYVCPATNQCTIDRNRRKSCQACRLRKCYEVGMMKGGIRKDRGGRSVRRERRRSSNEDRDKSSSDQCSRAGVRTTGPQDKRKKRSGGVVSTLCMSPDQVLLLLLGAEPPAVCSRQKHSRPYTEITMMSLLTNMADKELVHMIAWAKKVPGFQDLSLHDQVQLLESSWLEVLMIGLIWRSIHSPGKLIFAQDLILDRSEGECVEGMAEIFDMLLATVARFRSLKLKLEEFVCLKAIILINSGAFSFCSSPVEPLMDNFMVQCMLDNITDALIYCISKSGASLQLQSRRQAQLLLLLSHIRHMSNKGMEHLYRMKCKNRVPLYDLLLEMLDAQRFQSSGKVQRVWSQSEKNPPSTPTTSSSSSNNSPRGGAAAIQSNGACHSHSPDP
Human liver HepG2 cells are transiently transfected with multiple reporter transcription units (MRTUs) in 6-well plates using FuGene 6 reagent (Roche; 3 ml FuGene/1 mg DNA). The MRTU constructs are regulated by a cis-regulating element (promoter). […] A major difference between the CIS and TRANS system is that in CIS activities of endogenous TFs are measured, whereas the TRANS assay evaluates changes in activities of exogenous, chimeric NR-Gal4 proteins. […] At the end of 24 hour incubation, total RNA was isolated using TriZol reagent (Invitrogen). The isolated RNA is then reverse-transcribed using oligo(dT) primer and Mo-MLV reverse transcriptase (Invitrogen) with DNAse I (Ambion) treatment for 30 min. The one-tenth of the produced cDNA was amplified by PCR using Taq DNA polymerase (Invitrogen) and two reporter sequence-specific primers. The PCR products were fluorescently labeled by primer extension with 6-arboxyfluorescein (6-FAM) 5'-labeled reporter sequence-specific primer (2 min at 95 C, 20 s at 68 C and 10 min at 72 C) and these products were digested with 5U of HpaI (New England Biolabs) for 2h at 37 C. The fragments were purified using Qiaquick PCR columns (Qiagen), analyzed on an ABI 3130xL genetic analyzer (Applied Biosystems) with peak positions identified by using a set of X-rhodamine (ROX)-labeled MapMarker1000 molecular weight standards (BioVentures). The raw capillary electrophoresis data was processed using Attagraph software (Attagene).
Regarding `c1ccc2c(c1)Nc1ccccc1S2`, the compound was classed as inactive.

As for `O=S(=O)(c1ccc(O)cc1)c1ccc(O)cc1`, the AC50 is 41.8 µM (active) and 17.2 µM (active).

On to `CC(C)(C)c1ccc(O)cc1`, for which the half-maximal activity concentration (AC50) was 170 µM (active) and 51.1 µM (active).

As to `CCC(C)(C)c1ccc(O)cc1`, the concentration at half-maximal activity (AC50) was 34.1 µM (active) and 7.34 µM (active).

Regarding `CCCCc1ccc(O)cc1`, the AC50 was 69.6 µM (active) and 7.15 µM (active).

For `O=P(Oc1ccccc1)(Oc1ccccc1)Oc1ccccc1`, the result was inactive.
